Screens from PubChem BioAssay.
CCHF vOTU inh-1 – blocks the CCHF virus ovarian tumor domain protease. CCHFV vOTU protease, Pep-AMC fluorescence. inhibition, % at 11.5 µM. 0.55% of 370,000 active; also: 0% = vehicle wells with enzyme and 100% = no enzyme wells
DUSP3 inh – inhibitors of human VHR1 phosphatase (DUSP3); recombinant VHR phosphatase, pNPP absorbance; inhibition, % at 13.3 µM; AID 1654; P51452; 0.52% of 290,000 active; in the data active = inhibition above about 50%
SARS 3CLpro inh – SARS-CoV 3CLpro protease inhibition; P0C6X7; recombinant SARS-CoV 3CLpro, quenched FRET peptide cleavage; inhibition, % at 6 µM; 0.14% of 290,000 active; AID 1706; in the data active = inhibition above about 12%
RecA intein inh – blocks M. tuberculosis RecA intein splicing | cell-free RecA intein splicing, fluorescence | inhibition, % (concentration not given with the values) | 0.75% of 290,000 active | AID 2221 | P9WHJ3; in the data active = inhibition above about 30%;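 also: 0% = vehicle wells and 100% = reference inhibitor control wells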
Target sequence (P9WHJ3 whole entry, looked up): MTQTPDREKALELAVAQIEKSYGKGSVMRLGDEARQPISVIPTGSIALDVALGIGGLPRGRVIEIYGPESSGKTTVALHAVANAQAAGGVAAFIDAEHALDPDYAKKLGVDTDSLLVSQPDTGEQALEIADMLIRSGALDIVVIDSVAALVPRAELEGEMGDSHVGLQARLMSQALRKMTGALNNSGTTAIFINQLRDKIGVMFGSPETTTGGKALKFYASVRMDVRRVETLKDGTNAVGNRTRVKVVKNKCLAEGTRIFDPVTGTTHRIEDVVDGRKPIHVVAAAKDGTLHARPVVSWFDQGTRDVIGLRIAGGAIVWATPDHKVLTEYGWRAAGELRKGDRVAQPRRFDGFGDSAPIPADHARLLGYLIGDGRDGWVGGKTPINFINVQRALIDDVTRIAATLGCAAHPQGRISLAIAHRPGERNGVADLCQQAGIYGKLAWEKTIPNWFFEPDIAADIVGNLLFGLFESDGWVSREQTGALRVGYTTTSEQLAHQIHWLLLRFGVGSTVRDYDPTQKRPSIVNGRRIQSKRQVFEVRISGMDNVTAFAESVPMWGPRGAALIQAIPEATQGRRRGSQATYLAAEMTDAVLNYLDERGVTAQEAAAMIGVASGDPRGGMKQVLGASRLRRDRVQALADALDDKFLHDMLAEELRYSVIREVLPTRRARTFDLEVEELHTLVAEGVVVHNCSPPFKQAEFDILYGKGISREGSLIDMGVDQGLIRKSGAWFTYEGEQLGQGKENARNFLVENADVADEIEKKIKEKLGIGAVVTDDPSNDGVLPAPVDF
CCHF vOTU inh-2 – confirmation of CCHF virus vOTU protease inhibitors | shares compounds with CCHF vOTU inh-1 | Recombinant CCHFV vOTU, Pep-AMC fluorescence | inhibition, % at 11.5 µM | 17% of 1,900 active | AID 686976
* hit, by the source's call; i = inactive; / = no result shown; ! = a repeat was not active. Only some compounds are listed: those with a hit (about 1.5% of all), similar ones and a draw of the others. Rule as the data show it, unless noted: active = inhibition above about 30%; inactive = the rest.

SMILES | CCHF vOTU inh-1 | DUSP3 inh | SARS 3CLpro inh | RecA intein inh | CCHF vOTU inh-2
CC1=C(C(=O)N(C(C)C)C(C)C)CC(CC(=O)NC(c2ccccc2)c2ccccc2)C(=O)N1Cc1ccc(C(C)(C)C)cc1 (stereo not given) | 35* | / | / | / | 4
Nc1cccc2nc3ccccc3cc12 | / | 16 | 2 | i | /
COc1ccc(N2C(=O)c3ccccc3NC(=O)C2C(=O)NCCc2ccccc2F)cc1 (stereo not given) | -5 | / | / | / | /
CNCCCOc1ccc(C)cc1Br | 30* | 39 | 3 | 0 | -14
O=C1C(Cl)=C(NCCCO)C(=O)c2ccccc21 | 45* | -4 | 3 | 17 | 48*
Cc1[nH][nH]c(=O)c1C(c1c(C)[nH][nH]c1=O)c1cn(C)c2ccccc12 | 44* | 25 | 2 | / | -32
CCCc1ccc(OCC(=O)NNC(=O)c2cccnc2)cc1 | 12 | 21 | -2 | -1 | /
Cc1ccc(S(=O)(=O)/N=C(/Nc2nc(C)cs2)c2ccccc2)cc1 | 38* | / | / | / | -9
CC1(C)CC(=O)C(C(c2cccc([N+](=O)[O-])c2)C2C(=O)CC(C)(C)CC2=O)C(=O)C1 | 15 | -8 | 4 | -12 | /
Cn1cnc(S(=O)(=O)Nc2ccccc2N2CCOCC2)c1 | -6 | -8 | 1 | 1 | /
COC(=O)c1ccc(N=NNc2ccc(C(=O)OC)cc2)cc1 | 33* | -1 | -2 | -3 | -9
COc1ccccc1NS(=O)(=O)c1ccc(N/N=C/c2ccccc2OCC(=O)O)c([N+](=O)[O-])c1 | 30* | 16 | 5 | -2 | 14
Oc1ccc(Br)cc1CNc1cccc2cccnc12 | 18 | 6 | -2 | 21 | /
Cc1ccc(NS(=O)(=O)c2cccc3cccnc23)c(Cl)c1 | 37* | 13 | 2 | 1 | -4
Nc1cc([N+](=O)[O-])cc2oc(-c3ccccc3)cc12 | 32* | 32 | 3 | 3 | -12
COc1ccc(NS(=O)(=O)c2ccc3c(c2)[C@H]2C=CC[C@H]2[C@@H](c2ccc(C(=O)O)cc2)N3)cc1 | 39* | -4 | 2 | 19 | 26
CCOC(=O)/C=C1\CN(Cc2cc(OC)c(OC)c(OC)c2)S(=O)(=O)c2ccc(C(F)(F)F)cc21 | 33* | -7 | 1 | -1 | 3
Cc1nnc(N/N=C/c2c(Cl)cccc2Cl)n1N | 75* | 2 | 8 | 6 | -8
COc1ccc2c(c1)-c1c(ssc1=S)C(C)(C)N2C(=O)CSC1=NCCS1 | -2 | 13 | 6 | 24 | /
CC1(OC(=O)C2CCCC2)C(=O)C=C2C=C(c3ccsc3)N(C(CO)CO)C=C2C1=O (stereo not given) | 32* | 7 | / | -14 | -2
O=C1Nc2ccccc2C12OCCS2 (stereo not given) | / | 4 | / | 0 | /
O=C(O)/C=C\C(=O)Nc1ccc(Oc2ccccc2)cc1 | -13 | 19 | -1 | / | /
COc1ccccc1NS(=O)(=O)c1ccc(-c2cnc(C3CC3)o2)cc1 | 17 | -14 | 3 | -9 | /
Cc1noc(C)c1C(C)C1=CCCCC1 (stereo not given) | 0 | / | / | / | /
O=c1ccc2cc3c([nH]c4ccc(Br)cc43)oc-2c1O | 32* | -9 | 5 | 19 | 9
SMILES | CCHF vOTU inh-1 | DUSP3 inh | SARS 3CLpro inh | RecA intein inh | CCHF vOTU inh-2
CNc1ccc(Br)cc(C(=O)/C=C/c2cc(OC)ccc2OC)c1=O | -1 | 0 | 0 | -2 | /
Cc1ccc(-n2c3nc(=O)[nH]c(=O)c-3cc3cc([N+](=O)[O-])ccc32)cc1C | 31* | 12 | 1 | / | -4
CC(=O)Oc1ccc2c(=O)oc(-c3ccccc3)nc2c1 | 5 | -4 | 1 | 5 | /
Cc1ccc(C)c(S(=O)(=O)NCCN2CCOCC2)c1 | -3 | 28 | 4 | -2 | /
CC(C(=O)Nc1nc(-c2ccc(F)c(F)c2)cs1)N1C(=O)C2CC=CCC2C1=O (stereo not given) | 31* | / | / | / | -8
Cc1cc2c(N)cccc2nn1 | 111* | 18 | -5 | 60* | 2
O=C(CNc1cccc2ccccc12)c1ccc([N+](=O)[O-])cc1 | 30* | 15 | -4 | 6 | -17
COc1ccccc1/C=C1\SC(=S)N(CCC(=O)Nc2ccc(C(=O)O)c(O)c2)C1=O | 35* | 27 | 3 | 30 | 16
Cc1ccc(-n2c(-c3ccncc3)n[nH]c2=S)cc1 | 5 | 29 | -4 | -6 | /
O=C(O)c1ccc(-n2nnc3ccccc32)c([N+](=O)[O-])c1 | 13 | 20 | -1 | 1 | /
CC(=O)Oc1ccc(C(=O)Nc2cccc(C(=O)c3cccc(NC(=O)c4ccc(OC(C)=O)cc4)c3)c2)cc1 | -18 | 10 | -5 | 4 | /
O=C(CCC(=O)Nc1cccnc1)Nc1cccnc1 | -12 | / | / | 0 | /
Cc1cc(NS(=O)(=O)c2ccc(NC(=O)COc3ccccc3Cl)cc2)no1 | 2 | -16 | -2 | 2 | /
O=C(CSc1nnc(-c2cccnc2)n1-c1ccc(Cl)cc1)Nc1cccc2ccccc12 | -2 | / | / | / | /
N#C/C(=C\Nc1ccc2c(c1)OCCO2)c1nc(-c2ccccc2)cs1 | 1 | -7 | 3 | 1 | /
CC(C)(C)c1nnc(N/N=C/c2ccc(Br)cc2)n(N)c1=O | 24 | -6 | -1 | -7 | /
CN(C)c1ccc(C=c2c3cc([N+](=O)[O-])ccc3n3c2cc(-c2ccccc2)[n+]3C)cc1 | 40* | / | / | / | 11
Nc1ncnc2oc(-c3ccco3)c(-c3ccco3)c12 | 34* | -9 | -2 | 0 | -55
O=C1c2ccccc2C(=O)N1C/C=C/c1ccccc1 | 9 | -6 | -6 | 0 | /
COn1c(C)c(C(C)=O)c2c3nonc3ccc21 | 31* | 25 | 4 | -26 | -3
COc1ccc(-c2nc3ncccc3n2O)cc1 | 16 | 6 | 2 | 2 | /
O=C(O)c1ccccc1-c1c2cc(I)c(=O)c(I)c-2oc2c(I)c(O)c(I)cc12 | 37*! | / | / | / | 39*
Cc1c(Cl)cccc1NS(=O)(=O)c1ccc2c(c1)C1C=CCC1C(c1ccc(C(=O)O)cc1)N2 (stereo not given) | / | 46 | 3 | / | /
Cn1ccc2c(N(Cc3ccccc3)Cc3ccccc3)cc3c(c21)C1CCC3O1 (stereo not given) | 44* | / | / | / | -21
CCCc1cnc(N2CCN(C(=O)c3ccc(OC)cc3)CC2)nc1 | / | -1 | 0 | 1 | /
COc1cc(/C=N/Nc2nncn2/N=C/c2ccc(O)c(OC)c2)ccc1O | 100* | 32 | 6 | / | -13
COC(=O)[C@]12C[C@H](CC(=O)N3CCSCC3)C(=O)N(Cc3cccc4ccccc34)C1=C[C@H](C1CCCC1)O[C@@H]2C | 12 | / | / | / | /
CCCN1CCS(=O)(=O)N(Cc2cn(Cc3ccc(Cl)cc3)nn2)C(C(=O)OC)C1 (stereo not given) | -1 | / | / | / | /
O=C(CSc1nccc2ccccc12)N1CCN(c2ccccn2)CC1 | 65* | 25 | 2 | 7 | -10
